Source: PubChem BioAssay (NCATS)
“And” between values parts separate entries of the source, which are not always exact repeats. Equal entries are not always repeated. Records with an inconclusive call do not appear. The source made the active and inactive calls. Unless noted, calls come from the whole dose curve; as a rule, active = well fitted cell-killing curve with a large enough effect; inconclusive = small, poorly fitted or top-dose-only effect, or effect the other way; inactive = flat fitted curve, though single readings scatter.

Test system: not listed separately
Experiment: qHTS assay for cell viability of the p53RE-bla HCT-116 cell line (AID 743292); note: % is set by controls: 0 for no effect and ±100 for the full control effect; nearly all actives have a fitted effect of over 55% in size
Conditions: p53RE-bla HCT-116 viability, ATP luminescence, 16 h; series mostly up to 95 µM; activity change, negative = cytotoxicity: at the top concentration
How it was run: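 ATP-based luminescent viability (CellTiter-Glo, 30 min RT) after 16 h compound treatment at 37 C of p53RE-bla HCT-116 cells, seeded at 4,000 cells/well and rested 5 h before dosing.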

Structure (SMILES) | Potency | activity change, negative = cytotoxicity
Brc1ccccc1 | inactive | 
CCOP(=S)(OCC)SCSC(C)(C)C | inactive | 
C=C(C)C#N | inactive | 
CCSC(=O)Cl |  | 4.37% (inactive)
Cc1cccc([N+](=O)[O-])c1 | inactive | 
Nc1c(Cl)c(Cl)nc(C(=O)O)c1Cl | inactive | 
CC(C)(C)OOC(C)(C)C |  | 1.97% (inactive)
C=C(C)C(=O)OCC1CO1 (stereo unspecified) |  | 3.96% (inactive)
Cc1ccc([N+](=O)[O-])cc1C | inactive | 
O=[N+]([O-])c1ccc(Cl)c(Cl)c1 |  | -0.0749% (inactive)
C=CC(=C)C |  | 0.131% (inactive)
Cc1ccc2ccccc2c1 |  | -0.51% (inactive)
Nc1ccccc1Cl |  | -3.74% (inactive)
Clc1ccc2ccccc2c1 |  | -0.18% (inactive)
[O-][Br+2]([O-])O | inactive | 
Clc1nc(Cl)nc(Nc2ccccc2Cl)n1 |  | 10.5% (inactive)
OCC1CO1 (stereo unspecified) | inactive | 
C=CCOC(=O)c1ccccc1N |  | -5.49% (inactive)
C=CC(N)=O | inactive | 
CC(C)(c1ccccc1)c1ccc(O)cc1 | inactive | 

Structure (SMILES) | Potency | activity change, negative = cytotoxicity
CCN(CC)c1ccccc1 |  | -2.68% (inactive)
S=C=Nc1cccc2ccccc12 |  | -11.7% (inactive)
N#CCCCl | inactive | 
O=NN(CCO)CCO |  | -10.7% (inactive)
Cc1ccccc1N | inactive | 
C=CCOC(C)=O |  | -7.3% (inactive)
CCCC(=O)Cl |  | 1.5% (inactive)
NC(=S)Nc1ccccc1 | inactive | 
O=C(Cl)/C=C/C(=O)Cl |  | -3.49% (inactive)
C=C(Cl)Cl |  | 7.86% (inactive)
ClCBr |  | 7.15% (inactive)
COc1ccc(C=O)cc1OC | inactive | 
C=CC(=O)OCC |  | -5.63% (inactive)
c1nc[nH]n1 |  | -4.45% (inactive)
c1ccc2c(c1)CCCC2 |  | -10.5% (inactive)
CCCSC(=O)Cl |  | -2.36% (inactive)
Clc1cccc(C(Cl)(Cl)Cl)n1 | inactive | 
O=NN(c1ccccc1)c1ccccc1 | inactive | 
C1CCC2CCCCC2C1 (stereo unspecified) |  | 7.65% (inactive)
CC(O)CCl (stereo unspecified) | inactive | 

Molecular target: Nuclear receptor subfamily 1 group I member 2 (Rattus norvegicus) (UniProt Q9R1A7)
Sequence (Q9R1A7 whole entry, looked up): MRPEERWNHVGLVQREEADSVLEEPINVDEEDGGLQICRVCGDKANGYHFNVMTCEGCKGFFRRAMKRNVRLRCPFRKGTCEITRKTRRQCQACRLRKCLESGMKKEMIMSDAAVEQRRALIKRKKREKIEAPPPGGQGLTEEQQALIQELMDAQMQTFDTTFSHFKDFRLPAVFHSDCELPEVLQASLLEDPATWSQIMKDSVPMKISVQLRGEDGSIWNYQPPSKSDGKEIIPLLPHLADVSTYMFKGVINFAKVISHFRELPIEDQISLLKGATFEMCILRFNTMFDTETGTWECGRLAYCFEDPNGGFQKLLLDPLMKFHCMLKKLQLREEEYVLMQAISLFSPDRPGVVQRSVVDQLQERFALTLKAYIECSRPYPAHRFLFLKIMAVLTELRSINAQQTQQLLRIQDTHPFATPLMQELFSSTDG
Experiment: qHTS assay for small molecule activators of the rat pregnane X receptor (rPXR) signaling pathway (AID 651751; call rule not given here; note: 0% is about no effect)
Conditions: rPXR reporter cells, luciferase (One-Glo), 24 h

Structure (SMILES) | max response
Brc1ccccc1 | 0.981% (inactive) and 1.34% (inactive)
CCOP(=S)(OCC)SCSC(C)(C)C | 3.05% (inactive) and 5.9% (inactive)
C=C(C)C#N | 2.68% (inactive) and -1.1% (inactive)
CCSC(=O)Cl | 4.31% (inactive)
Nc1c(Cl)c(Cl)nc(C(=O)O)c1Cl | -1% (inactive) and -3.34% (inactive) and -1.89% (inactive)
CC(C)(C)OOC(C)(C)C | 2.42% (inactive)
C=C(C)C(=O)OCC1CO1 (stereo unspecified) | -2.46% (inactive)
Cc1ccc([N+](=O)[O-])cc1C | 1.14% (inactive) and -0.13% (inactive)
O=[N+]([O-])c1ccc(Cl)c(Cl)c1 | 0.633% (inactive)
C=CC(=C)C | 11% (inactive)
Cc1ccc2ccccc2c1 | 6.07% (inactive)
Nc1ccccc1Cl | 9.37% (inactive)
Clc1ccc2ccccc2c1 | 7.07% (inactive)
OCC1CO1 (stereo unspecified) | -4.01% (inactive) and -4.87% (inactive)
C=CCOC(=O)c1ccccc1N | 4.98% (inactive)
C=CC(N)=O | 2.43% (inactive) and 2.67% (inactive) and -1.89% (inactive)
CC(C)(c1ccccc1)c1ccc(O)cc1 | 0.482% (inactive) and 0.567% (inactive)
CCN(CC)c1ccccc1 | -0.145% (inactive)

Structure (SMILES) | max response
S=C=Nc1cccc2ccccc12 | 5.78% (inactive)
N#CCCCl | -4.29% (inactive) and -2.84% (inactive)
O=NN(CCO)CCO | 3.2% (inactive)
Cc1ccccc1N | -2.81% (inactive) and 0.311% (inactive)
C=CCOC(C)=O | -1.67% (inactive)
CCCC(=O)Cl | -1.41% (inactive)
O=C(Cl)/C=C/C(=O)Cl | 0.356% (inactive)
C=C(Cl)Cl | -3.03% (inactive)
ClCBr | 0.745% (inactive)
COc1ccc(C=O)cc1OC | -2.56% (inactive) and 1.92% (inactive)
C=CC(=O)OCC | -4.65% (inactive)
c1nc[nH]n1 | 0.756% (inactive)
c1ccc2c(c1)CCCC2 | -0.477% (inactive)
CCCSC(=O)Cl | -3.99% (inactive)
Clc1cccc(C(Cl)(Cl)Cl)n1 | -2.08% (inactive) and -3.74% (inactive)
O=NN(c1ccccc1)c1ccccc1 | 2.63% (inactive) and 4.55% (inactive)
C1CCC2CCCCC2C1 (stereo unspecified) | 1.72% (inactive)
CC(O)CCl (stereo unspecified) | 4.48% (inactive) and -2.85% (inactive)
